# Compound activity: PubChem, several laboratories
# Shown are actives, neighbours in structure and some others; about 2.9% of the full set was active somewhere.
# HIF-2a inh: HIF-2a reporter inhibitors, primary screen, luminescence, 786-0 RCC cells | 786-0 RCC cells HIF-2a reporter, luciferase luminescence, overnight | inhibition, % at 18.8 µM | 360,000 compounds, 0.72% hits | AID 624352, 2012;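 active means inhibition of the luminescence signal of 40% or more relative to plate controls, in a single-dose primary screen at 18.75 µM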
# Shn3 inh set2: reduction of Shn3 3'UTR firefly luciferase signal, primary screen, Schnurri-3 inhibitor project, cell-based, Clone20 osteoblasts, set 2; inhibition, % at 12.5 µM; AID 588674, 2011; Clone20 osteoblast Shn3 3'UTR firefly luciferase, 24 h; 360,000 compounds, 0.52% hits;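 active means mean inhibition of at least 75% with every replicate also reaching 75%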
# EBV LMP1 NFkB: EBV LMP1-driven NF-kappaB luciferase reporter inhibitors, primary screen, cell-based, luminescence, single point | AID 504558, 2011 | 350,000 compounds, 0.69% hits | LMP1-induced NF-kappaB luciferase reporter cells | inhibition, % at 12.5 µM; in the data active means inhibition above about 41%
# Peg3 promoter: Peg3 promoter-driven luciferase inhibitors, primary screen, cell-based, HeLa, luciferase luminescence; HeLa PEG-Prom luciferase reporter, overnight; 360,000 compounds, 1.7% hits; AID 588405, 2011; inhibition, % at 20 µM;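 active means inhibition of at least 50% at 20 µM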
# CF NFkB block: inhibitors of PAF-induced NF-kB signaling, primary screen, cell-based, GFP fluorescence, uHTS | KKLEB NF-kB-GFP reporter, GFP fluorescence overnight | inhibition, % at 5 µM | 360,000 compounds, 0.86% hits;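 active means at least 50% inhibition at 5 µM, scaled per plate between neutral and stimulator controls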;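 further: PAF is a Pseudomonas aeruginosa culture filtrate used as stimulus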
# KKLEB tox: cytotoxicity in KKLEB CF airway cells, primary screen, cytotoxicity control for CF NF-kB inhibitor project, cell-based, uHTS, fluorescence assay plates; 360,000 compounds, 0.36% hits; activity change (cytotoxicity), % at 5 µM; AID 602141, 2011; KKLEB CF airway cells viability, ATPlite luminescence, overnight; stronger effect = lower value; cells stimulated with P. aeruginosa culture filtrate;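 active means corrected activity change at or below -50% at 5 µM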
# Hits are given with their value; 0 = inactive; - = not tested or not shown.
SMILES,HIF-2a inh,Shn3 inh set2,EBV LMP1 NFkB,Peg3 promoter,CF NFkB block,KKLEB tox
CN1C(=O)c2cccc(NCCCCCCN3C(=O)c4ccccc4C3=O)c2C1=O,0,88,0,0,0,0
CC1(C(=O)NS(=O)(=O)C2CC2)CCN(C(=O)c2ccc3c(c2)OCO3)C1 (centres undefined),0,0,-,0,0,0
COC(=O)c1ccccc1NC(=S)N(Cc1ccc2c(c1)OCO2)Cc1cc2cc(OC)ccc2[nH]c1=O,0,88.7,0,0,0,0
C/C(=N\NC(=O)COc1ccccc1-c1ccccc1)c1ccccn1,0,97.7,41.0,0,0,0
COc1cccc(NC(=S)NCCc2ccccn2)c1,0,0,0,0,0,0
COc1cc2c(=O)n(CC3CCCO3)c(=O)n(CC(=O)Nc3cccc(Cl)c3)c2cc1OC (centres undefined),0,0,85,0,0,0
COc1ccc(-c2csc(NC(=O)C3CCN(c4ncnc5sc(C)c(C)c45)CC3)n2)cc1OC,0,96,0,0,0,0
Cc1cc(C)c(NC(=S)N(CCc2ccncc2)C(C)C)c(C)c1,0,-,0,0,0,0
COc1ccc(C(CNC(=O)Nc2ccc(Cl)cc2)N2CCN(C)CC2)cc1 (centres undefined),0,0,0,0,0,0
CC1CCN(CCOc2ccc(C(=O)c3ccccc3)cc2)CC1,0,0,80,0,0,0
COc1cc(OC)cc(C(=O)NC(=S)N(Cc2ccccc2)C(C)C)c1,0,0,0,0,0,0
Cc1sc2ncn(CC(=O)N3CCC(C(N)=O)CC3)c(=O)c2c1S(=O)(=O)N1CCOCC1,0,0,46,0,0,0
Cc1ccc2nc(N(CCCN(C)C)C(=O)CS(=O)(=O)c3ccccc3)sc2c1,0,0,0,0,0,0
O=C(Nc1ccccc1N1CCCCC1)c1ccc([N+](=O)[O-])o1,0,0,0,0,0,0
O=C(CCN1C(=O)/C(=C/c2ccccc2Cl)SC1=S)N1CCOCC1,0,0,0,76.4,72.2,0
O=C1c2ccccc2C(Nc2cccnc2)N1Cc1ccccc1 (centres undefined),0,0,82,0,0,0
CC(C)c1ccc(/C=C2\SC(=O)N(CC(=O)NC3CCS(=O)(=O)C3)C2=O)cc1 (centres undefined),0,0,0,0,0,0
COc1ccc(CNC(=O)C(c2cccs2)N(Cc2ccco2)C(=O)Cc2cccs2)cc1 (centres undefined),0,0,0,57,0,0
CC(NC(=O)CN1C(=O)NC2(CCCCCC2)C1=O)c1ccccc1Cl (centres undefined),0,0,0,0,0,0
COc1cc(C)c(C(=O)CC(=O)c2c(C)cc(OC)cc2C)c(C)c1,0,0,-,50,0,0
COC(=O)C1CCC(=O)N1C(c1ccc(OC)cc1)c1cc(OC)c(OC)c(OC)c1 (centres undefined),0,0,0,0,52,0
Cc1ccc(N2C(=O)c3cccc4c([N+](=O)[O-])ccc(c34)C2=O)c2cccnc12,0,92,0,63,0,0
O=[N+]([O-])c1ccc2c(c1N1CCCCC1)=NC1(CCCCC1)[N+]=2[O-],0,0,0,0,0,0
O=C(Nc1ccn(CCCNCC(c2ccccc2)c2ccccc2)c(=O)n1)OCc1ccccc1,0,0,0,0,0,0
CC(=O)c1cccc(NC(=O)Nc2ccc(C(=O)N3CCOCC3)cc2)c1,0,0,48.6,0,0,0
SMILES,HIF-2a inh,Shn3 inh set2,EBV LMP1 NFkB,Peg3 promoter,CF NFkB block,KKLEB tox
O=C(Cc1ccccc1)c1ccc(N2CCOCC2)cc1,0,0,0,0,0,0
Cc1c(C(=O)NCC2COc3ccccc3O2)oc2ccc(S(=O)(=O)N3CCOCC3)cc12 (centres undefined),0,0,0,73,0,0
Cc1cn([C@H]2C[C@H](O)[C@@H](CNC(=O)c3ccccn3)O2)c(=O)[nH]c1=O,0,0,0,0,0,0
CN(C)CCCNC(=O)c1ccc(-c2cc(O)c3ncccc3c2)cc1,0,0,0,0,0,0
O=C(C1CCCN(c2ncnc3c2nc2n3CCCCC2)C1)N1CCN(c2ccc(Cl)cc2)CC1 (centres undefined),0,0,0,56,0,0
CCOc1ccc(-c2[nH]ncc2-c2ccc(Cl)cc2)c(O)c1,0,0,0,55,0,0
COc1ccc(N/C(N)=N/c2nc(C)cc(=O)[nH]2)cc1,0,0,86,0,0,0
c1ccc(-c2nc(NCc3ccco3)c3ccccc3n2)nc1,0,0,63,0,0,0
COc1ccccc1OCC(=O)NNC(=O)C1CCN(c2ncnc3sc(C)c(C)c23)CC1,0,0,0,0,0,0
CN1CCC(N(C)S(=O)(=O)c2ccc(NC(=O)c3ccc(S(=O)(=O)N(C)C)cc3)cc2)CC1,0,0,0,0,0,0
CCCOc1ccc(-c2nnc(-c3ccncc3)o2)cc1,0,0,0,0,0,-53
OC(CNCCc1ccccc1)COc1ccc(OCC(O)CNCCc2ccccc2)cc1 (centres undefined),0,-,0,102.1,0,0
N#C/C(=C(\O)Cc1ccccc1)c1nc2ccccc2[nH]1,0,89.6,0,0,0,0
Cc1c(C(=O)Nc2ccc(F)cc2)oc2ccc(S(=O)(=O)N3CCCC3)cc12,0,0,0,0,0,0
CC(C)CNc1ncnc2c1ncn2[C@H]1CN(Cc2ccc(F)cc2)C[C@@H](CO)O1,0,0,-,0,0,0
Cc1cc(=O)oc2c3c(cc(OCC(=O)Nc4ccc(CCO)cc4)c12)OC(C)(C)CC3,0,91,0,0,0,0
CCOc1ccc(NS(=O)(=O)c2ccc(C(=O)NCCN3CCOCC3)cc2)cc1,0,0,0,0,0,0
COc1ccc(/C=C2\COc3ccccc3C2=O)cc1OC,0,0,0,95,0,0
CC1(c2ccccc2)CC(C)(C)N2C(=O)/C(=C3\SC(=S)NC3=O)c3cccc1c32 (centres undefined),0,0,0,0,61.1,0
CN1CCN(c2ccc(-c3cc(NC=O)c4ncc(-c5ccccc5)n4c3)cc2)CC1,0,0,-,79,0,0
